Data reported in PubChem BioAssay (NCATS).
Records with an inconclusive call do not appear. Activity calls are given as the source filed them. Unless noted, calls follow the shape of the dose curve; as a rule, active = well fitted curve in either direction with a large enough effect (not every such curve was filed as active); inconclusive = small, poorly fitted or top-dose-only effect, or another doubt; inactive = flat fitted curve, though single readings scatter.

Legend:
[1] = molecular target: Lysosomal acid glucosylceramidase (Homo sapiens) (UniProt P04062); assay: Glucocerebrosidase-p2 (AID 348; in the data active = potency below about 10 µM; also: potency is read from the fitted curve at half-maximal effect); settings: purified GBA, blue fluorogenic substrate, 40 min
Sequence of Lysosomal acid glucosylceramidase (Homo sapiens) (P04062 whole entry, looked up): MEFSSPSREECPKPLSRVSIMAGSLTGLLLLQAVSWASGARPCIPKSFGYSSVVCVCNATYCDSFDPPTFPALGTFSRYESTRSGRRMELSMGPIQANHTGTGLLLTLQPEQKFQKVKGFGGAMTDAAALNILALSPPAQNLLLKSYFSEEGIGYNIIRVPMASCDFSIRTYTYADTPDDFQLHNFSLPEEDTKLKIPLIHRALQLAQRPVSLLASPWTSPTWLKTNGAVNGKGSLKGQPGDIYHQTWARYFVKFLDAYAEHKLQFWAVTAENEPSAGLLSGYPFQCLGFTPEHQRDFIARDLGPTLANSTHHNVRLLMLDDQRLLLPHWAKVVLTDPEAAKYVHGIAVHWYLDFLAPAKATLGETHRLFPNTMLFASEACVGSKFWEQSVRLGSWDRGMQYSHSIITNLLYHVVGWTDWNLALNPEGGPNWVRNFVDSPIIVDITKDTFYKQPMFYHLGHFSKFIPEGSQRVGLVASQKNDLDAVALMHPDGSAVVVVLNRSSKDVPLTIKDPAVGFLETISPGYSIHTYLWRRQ
How it was run: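 Compounds titrated from 0.6 nM upwards against 0.2 nM enzyme in pH 5.9 citric acid/KH2PO4, taurocholate, tween-20; blue fluorogenic substrate 80 uM, 40 min room temperature, stopped and read Ex 365/Em 440 for AC50.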

[2] = AP1 Signaling Pathway (AID 357); settings: ME-180 AP-1-bla reporter, EGF-induced, beta-lactamase ratio, 5 h; at 7.69 µM (top of the series) unless noted; also: % is scaled to controls: 0 for no effect and ±100 for the full control effect
How it was run: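 ME-180 cells with beta-lactamase reporter under AP-1 response element, stimulated with EC50 EGF; compounds tested in titration series, 5 h at 37 °C. CCF4 substrate added 2.5 h at room temperature; 460/530 nm emission ratio gave %activity and AC50.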

[3] = molecular target: Cytochrome P450 1A2 (Homo sapiens) (UniProt P05177); assay: p450-cyp1a2 (AID 410; calls by dose curve; also: potency is read from the fitted curve at half-maximal effect;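 as to activity change, negative = inhibition: -100% = full effect of reference inhibitor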); settings: recombinant CYP1A2, luciferin-ME demethylation, luminescence; series mostly up to 57 µM
Sequence of Cytochrome P450 1A2 (Homo sapiens) (P05177 whole entry, looked up): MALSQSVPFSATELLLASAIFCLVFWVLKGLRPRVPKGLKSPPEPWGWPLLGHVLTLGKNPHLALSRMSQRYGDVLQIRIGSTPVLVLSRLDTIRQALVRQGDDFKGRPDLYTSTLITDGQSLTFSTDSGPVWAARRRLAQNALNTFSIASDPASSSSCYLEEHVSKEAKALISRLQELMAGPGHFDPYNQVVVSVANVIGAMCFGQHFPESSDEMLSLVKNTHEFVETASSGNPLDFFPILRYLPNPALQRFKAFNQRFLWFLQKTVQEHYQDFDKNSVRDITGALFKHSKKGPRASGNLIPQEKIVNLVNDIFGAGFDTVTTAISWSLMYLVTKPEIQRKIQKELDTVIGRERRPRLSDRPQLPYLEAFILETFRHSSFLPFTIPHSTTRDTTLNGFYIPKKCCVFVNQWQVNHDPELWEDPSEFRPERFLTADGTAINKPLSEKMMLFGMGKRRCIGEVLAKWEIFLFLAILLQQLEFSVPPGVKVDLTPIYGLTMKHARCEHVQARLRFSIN
How it was run: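 Human CYP1A2 (20nM) demethylated Luciferin-ME at its Km (100uM) in 100mM KPO4. After 10 min compound preincubation, NADPH regeneration ran the reaction 60 min at room temperature. Luciferin was read by luminescence, normalized to 57 uM furafylline.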

[4] = NFAT Signaling Pathway (AID 444); settings: Jurkat NFAT-bla M1, carbachol, beta-lactamase ratio, 5 h; at 7.69 µM (top of the series) unless noted;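 also: carbachol stimulus at about its EC50 of 1 µM final; % is scaled to controls: 0 for no effect and ±100 for the full control effect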
How it was run: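 Jurkat cells carrying an NFAT-driven β-lactamase reporter and co-transfected muscarinic M1 receptor were treated with compound plus carbachol (1 uM final, an EC50 level) for 5 h at 37 °C. CCF4 loading followed for 1 h at RT; 460/530 nm ratio gave %activity.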

[5] = Stat Signaling Pathway (AID 446); settings: ME-180 (cervical carcinoma) SIE beta-lactamase reporter, IL-6 stimulated, 5 h; at 7.69 µM (top of the series) unless noted;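 also: ME-180 cervical cancer cells given 40 pM IL-6 alongside compound; SIE-controlled beta-lactamase reporter measured as 460/530 nm FRET emission ratio; % is scaled to controls: 0 for no effect and ±100 for the full control effect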
How it was run: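 IL-6/STAT signaling read in ME-180 cells via an SIE beta-lactamase reporter. Stimulus was 40 pM IL-6 (its AC50) for 5 hrs, so both activation and inhibition register.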

[6] = molecular target: Glucocorticoid receptor (Homo sapiens) (UniProt P04150); assay: GR-GFP Redistribution (AID 450;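 active = compounds whose dose series gives a full or clear partial fitted curve of increased nuclear translocation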; also: potency is read from the fitted curve at half-maximal effect); settings: U2OS GR-GFP nuclear translocation, laser cytometry, 2 h
Sequence of Glucocorticoid receptor (Homo sapiens) (P04150 whole entry, looked up, the tested form may be a part): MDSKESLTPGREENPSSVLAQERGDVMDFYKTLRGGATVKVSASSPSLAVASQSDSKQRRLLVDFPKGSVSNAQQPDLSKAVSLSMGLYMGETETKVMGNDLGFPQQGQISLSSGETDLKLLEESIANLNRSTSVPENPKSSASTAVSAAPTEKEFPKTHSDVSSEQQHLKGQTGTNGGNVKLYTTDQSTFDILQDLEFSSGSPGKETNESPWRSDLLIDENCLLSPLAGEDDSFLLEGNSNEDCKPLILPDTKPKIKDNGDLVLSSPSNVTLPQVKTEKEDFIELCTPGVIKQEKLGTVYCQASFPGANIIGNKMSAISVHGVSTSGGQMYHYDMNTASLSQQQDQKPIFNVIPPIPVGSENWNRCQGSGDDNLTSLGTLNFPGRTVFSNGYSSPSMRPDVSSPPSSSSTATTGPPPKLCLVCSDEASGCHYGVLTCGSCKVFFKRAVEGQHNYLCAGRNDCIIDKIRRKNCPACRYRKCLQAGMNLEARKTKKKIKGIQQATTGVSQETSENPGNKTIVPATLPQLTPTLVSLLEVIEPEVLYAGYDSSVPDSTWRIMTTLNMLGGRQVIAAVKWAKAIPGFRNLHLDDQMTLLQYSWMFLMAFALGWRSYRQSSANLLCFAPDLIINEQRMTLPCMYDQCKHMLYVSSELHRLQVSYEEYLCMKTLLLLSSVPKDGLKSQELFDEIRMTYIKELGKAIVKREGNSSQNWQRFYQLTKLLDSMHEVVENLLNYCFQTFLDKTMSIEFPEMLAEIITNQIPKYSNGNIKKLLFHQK

[7] = molecular target: Glucocorticoid receptor (Homo sapiens) (UniProt P04150); assay: GR-EFC Redistribution (AID 451; calls by dose curve; also: potency is read from the fitted curve at half-maximal effect); settings: CHO-K1 GR-EFC translocation, beta-gal luminescence, 2 h
How it was run: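 CHO-K1 cells stably expressing nuclear-localized β-gal enzyme acceptor and GR fused C-terminally to the enzyme donor fragment; ligand-driven nuclear translocation restores β-gal by complementation. Compounds titrated up to 46 uM final, 2 h at 37 °C; luminescence read.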

[8] = molecular target: Mitogen-activated protein kinase 10 (Mus musculus) (UniProt Q61831); assay: JNK3 AlphaScreen Assay (AID 530); settings: JNK3 lysate, c-Jun phosphorylation; series mostly up to 57.1 µM;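 also: kinase came from lysate of stimulated human HepG2 cells; signal reports phosphorylation of biotinylated GST-cJun 1-79 at Ser73 with 10 µM ATP; % is scaled to controls: 0 for no effect and ±100 for the full control effect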
How it was run: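 JNK3 came from HepG2 lysates pre-activated with IL-1beta and TNF-alpha and phosphorylated biotinylated GST-cJun (1-79) at 10 uM ATP, pH 7.6, room temperature. Compounds were titrated. AlphaScreen signal used anti-phospho-cJun (Ser73) antibody.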

[9] = molecular target: Cytochrome P450 3A4 (Homo sapiens) (UniProt P08684); assay: qHTS Assay for Activators of Cytochrome P450 3A4 (AID 885; active = well fitted curve in the direction sought with a large enough effect; an effect the other way counts as inactive or inconclusive; also: nearly all actives have a fitted effect of over 65% in size); settings: recombinant CYP3A4, Luciferin-PPXE luminescence, 60 min; series mostly up to 57.1 µM
Sequence of Cytochrome P450 3A4 (Homo sapiens) (P08684 whole entry, looked up): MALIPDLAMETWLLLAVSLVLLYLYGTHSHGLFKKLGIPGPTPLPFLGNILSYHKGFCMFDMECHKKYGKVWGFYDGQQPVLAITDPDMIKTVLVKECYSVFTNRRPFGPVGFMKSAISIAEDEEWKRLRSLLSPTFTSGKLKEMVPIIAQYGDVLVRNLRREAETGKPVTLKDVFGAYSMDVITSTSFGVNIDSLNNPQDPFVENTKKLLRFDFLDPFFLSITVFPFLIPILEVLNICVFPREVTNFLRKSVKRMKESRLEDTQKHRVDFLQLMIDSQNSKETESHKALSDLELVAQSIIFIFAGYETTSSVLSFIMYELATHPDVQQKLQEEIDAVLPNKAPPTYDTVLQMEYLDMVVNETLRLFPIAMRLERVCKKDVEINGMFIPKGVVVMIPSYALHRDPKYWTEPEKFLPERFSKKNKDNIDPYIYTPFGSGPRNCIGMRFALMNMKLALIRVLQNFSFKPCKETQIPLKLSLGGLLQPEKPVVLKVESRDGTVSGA
How it was run: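 Quantitative HTS format: compounds preincubated with 20nM human CYP3A4 and Luciferin-PPXE substrate at KM, reaction started by NADPH regeneration, stopped after 60 min, luciferase luminescence read 20 min later.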

[10] = Confirmation and Secondary Assay for Modulators of Hemoglobin Beta Chain Splicing at IVS2 654 locus (AID 910; active = well fitted curve in the direction sought with a large enough effect; an effect the other way counts as inactive or inconclusive;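 also: per-well total GFP intensity by laser scanning cytometry after 2-day treatment; % of control where 0% means no effect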); settings: HeLa EGFP-654 splicing reporter, GFP fluorescence, 48 h; series mostly up to 38.3 µM
How it was run: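 HeLa cells stably carrying EGFP interrupted by mutant beta-globin IVS2-654 intron (CMV-driven) were treated with compound for 2 days at 37C; corrected splicing was scored as total peak GFP intensity per well (488 nm excitation, 500-520 nm emission).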

[11] = Confirmation and Secondary Assay for Modulators of Hemoglobin Beta Chain Splicing at IVS2 705 locus (AID 930; active = well fitted curve in the direction sought with a large enough effect; an effect the other way counts as inactive or inconclusive;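 also: HeLa cells stably expressing the EGFP-705 splicing reporter; GFP fluorescence per well restored by corrected splicing of the IVS2-705 intron in EGFP; % of control where 0% means no effect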); settings: HeLa EGFP-705 splicing reporter, GFP fluorescence, 48 h; series mostly up to 38.3 µM
How it was run: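 Per-well GFP, captured at 1 x 8 µm resolution with 488 nm excitation, served as the read-out for HeLa EGFP-705 cells incubated 2 days with test compound versus DMSO.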

[12] = qHTS Assay for Lipid Storage Modulators (AID 1519; calls by dose curve); settings: Drosophila S3 cells, BODIPY lipid droplet/cell ratio, laser cytometry, cells loaded with oleic acid; for activity change, negative = inhibition: at 57.5 µM (top of the series)
How it was run: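 Cells seeded at 5,000 per well were treated with compounds over a concentration series and loaded with oleic acid (400 uM, as added). Lipid droplet fluorescence (488 nm excitation, 500-530 nm channel) was read by laser-scanning cytometry and normalized to 20 uM Triacsin C.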

[13] = molecular target: Ubiquitin carboxyl-terminal hydrolase 1 (Homo sapiens) (UniProt O94782); assay: Inhibitors of USP1/UAF1: Pilot qHTS (AID 504865; active = well fitted curve in the direction sought with a large enough effect; an effect the other way counts as inactive or inconclusive; also: nearly all actives have a fitted effect of over 35% in size; also: potency is read from the fitted curve at half-maximal effect); settings: purified USP1/UAF1, Ub-rhodamine cleavage fluorescence; series mostly up to 54.9 µM
Sequence of Ubiquitin carboxyl-terminal hydrolase 1 (Homo sapiens) (O94782 whole entry, looked up): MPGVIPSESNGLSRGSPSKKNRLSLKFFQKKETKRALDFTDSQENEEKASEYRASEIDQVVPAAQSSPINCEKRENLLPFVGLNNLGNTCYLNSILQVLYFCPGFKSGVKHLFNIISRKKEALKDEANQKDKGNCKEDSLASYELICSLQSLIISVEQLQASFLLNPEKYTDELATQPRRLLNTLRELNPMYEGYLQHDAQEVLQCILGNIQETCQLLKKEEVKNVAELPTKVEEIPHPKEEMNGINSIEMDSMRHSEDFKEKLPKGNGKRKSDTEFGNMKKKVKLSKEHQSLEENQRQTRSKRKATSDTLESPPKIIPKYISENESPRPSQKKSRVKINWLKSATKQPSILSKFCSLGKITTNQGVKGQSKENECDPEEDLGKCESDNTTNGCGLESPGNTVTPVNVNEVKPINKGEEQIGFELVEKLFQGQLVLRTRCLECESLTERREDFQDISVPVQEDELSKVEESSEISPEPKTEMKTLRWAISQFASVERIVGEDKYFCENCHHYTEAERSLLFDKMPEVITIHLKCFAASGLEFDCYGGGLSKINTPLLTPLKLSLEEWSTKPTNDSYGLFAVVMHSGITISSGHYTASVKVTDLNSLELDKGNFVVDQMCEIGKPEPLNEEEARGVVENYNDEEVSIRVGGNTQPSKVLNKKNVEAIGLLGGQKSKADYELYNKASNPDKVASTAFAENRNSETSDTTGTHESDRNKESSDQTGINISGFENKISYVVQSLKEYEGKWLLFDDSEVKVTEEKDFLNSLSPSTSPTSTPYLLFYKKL
How it was run: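 USP1/UAF1 complex (1nM) preincubated with compound 15 min at room temperature, then Ub-Rho substrate (150nM final) added. Fluorescence read kinetically at 480/540 nm, 6 reads every 60 seconds. Buffer: 50mM HEPES pH 7.8, 0.5mM EDTA, 0.1 mg/ml BSA, 1mM TCEP, 0.01% Tween-20.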

[14] = molecular target: 3',5'-cyclic-AMP phosphodiesterase 4B (Homo sapiens) (UniProt Q07343); assay: qHTS Assay for Inhibitors of PDE-IV (AID 607; active = well fitted activation curve with a large enough effect in the main read-out, with a control signal flat, not every such curve was filed as active; also: % of control where 0% means no effect); settings: HEK293 ACTOne CNG channel cells, membrane potential fluorescence; series mostly up to 22.9 µM
Sequence of 3',5'-cyclic-AMP phosphodiesterase 4B (Homo sapiens) (Q07343 whole entry, looked up): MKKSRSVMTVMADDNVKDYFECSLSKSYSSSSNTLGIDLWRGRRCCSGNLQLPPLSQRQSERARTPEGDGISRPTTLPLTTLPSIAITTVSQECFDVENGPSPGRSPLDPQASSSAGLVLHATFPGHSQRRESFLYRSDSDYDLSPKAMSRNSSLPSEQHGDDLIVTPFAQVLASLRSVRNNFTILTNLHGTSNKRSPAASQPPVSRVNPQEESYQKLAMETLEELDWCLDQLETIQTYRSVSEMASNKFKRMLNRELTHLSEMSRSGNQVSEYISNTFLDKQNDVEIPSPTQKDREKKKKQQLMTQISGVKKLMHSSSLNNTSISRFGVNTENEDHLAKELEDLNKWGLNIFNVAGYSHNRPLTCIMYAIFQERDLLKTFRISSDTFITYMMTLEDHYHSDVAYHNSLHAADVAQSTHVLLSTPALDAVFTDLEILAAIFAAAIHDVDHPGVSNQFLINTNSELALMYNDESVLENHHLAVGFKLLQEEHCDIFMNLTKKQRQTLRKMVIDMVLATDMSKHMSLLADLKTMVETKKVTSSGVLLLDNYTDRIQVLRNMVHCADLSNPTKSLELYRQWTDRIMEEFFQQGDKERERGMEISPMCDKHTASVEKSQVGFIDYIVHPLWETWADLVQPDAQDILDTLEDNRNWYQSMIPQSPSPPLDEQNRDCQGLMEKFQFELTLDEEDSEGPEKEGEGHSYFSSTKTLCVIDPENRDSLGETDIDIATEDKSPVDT
How it was run: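 Live HEK293 cells with a modified cyclic nucleotide-gated (CNG) channel report intracellular cAMP via membrane-potential dye fluorescence (ex 535/em 590 nm). Endogenous PDE-IV was targeted. Compounds were tested at up to 22.9 uM final; RO 20-1724 100 uM served as control.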

[15] = molecular target: Cytochrome P450 3A4 (Homo sapiens) (UniProt P08684); assay: qHTS Assay for Inhibitors and Substrates of Cytochrome P450 3A4 (AID 884; active = well fitted curve in the direction sought with a large enough effect; an effect the other way counts as inactive or inconclusive; also: potency is read from the fitted curve at half-maximal effect; nearly all actives have a fitted effect of over 50% in size); settings: recombinant CYP3A4, Luciferin-PPXE luminescence; series mostly up to 57.1 µM
How it was run: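 20 nM human CYP3A4 with 25 uM Luciferin-PPXE (at KM) in 200 mM KPO4, preincubated 10 min with compound; NADPH regeneration started a 60 min RT reaction. Luciferin detected by luminescence, normalized to 57 uM ketoconazole as full inhibition.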

[16] = measured here: cell count channel max response
[17] = measured here: lipid channel max response

Row | Structure (SMILES) | Potency [1] | activity change, negative = inhibition [2] | Potency [3] | activity change, negative = inhibition [4] | activity, negative = inhibition [5] | Potency [6] | Potency [7] | Potency [8] | Potency [9] | Potency [10] | outcome [11] | activity change, negative = inhibition [12] | max response [12, 16] [%] | max response [12, 17] [%] | Potency [13] | Potency [14] | Potency [15]
1 | CN(C)Cc1ccccc1-c1ccc2ncnc(NCc3ccccc3)c2c1 | > 11.4 µM (inactive) | -7.49% (inactive) | 15.8 µM (active) | -27% (inactive) | 11.3% (inactive) | > 46 µM (inactive) | > 46 µM (inactive) | inactive | inactive | inactive | inactive | 5.57% (inactive) | 19.6 | 25.6 | inactive |  | 
2 | N#Cc1cccc(-c2nc(Nc3ccncc3)c3ccccc3n2)c1 | 2.09 µM (active) | -0.676% (inactive) | 0.631 µM (active) | -19.2% (inactive) | 8.07% (inactive) | > 46 µM (inactive) | > 46 µM (inactive) | inactive | inactive | inactive | inactive | 5.79% (inactive) | 4.98 | 11.4 |  | inactive | 
3 | COc1ccc(C(=O)N2CCC3(CCN(C(=O)Nc4cccc(F)c4)CC3)CC2)cc1 | > 11.4 µM (inactive) | -28.3% (inactive) | inactive | 7.36% (inactive) | -5.59% (inactive) |  | > 46 µM (inactive) | inactive |  |  |  | 6.16% (inactive) | 13.8 | 22 |  | inactive | 
4 | Cn1cccc1C(=O)N1CCC2(CC1)CN(Cc1cc(C(F)(F)F)cc(C(F)(F)F)c1)C2 | > 11.4 µM (inactive) | -5.13% (inactive) | 10 µM (active) | 15.4% (inactive) | -14.1% (inactive) |  | > 46 µM (inactive) | inactive |  |  |  | -8.03% (inactive) | -0.271 | -4.98 |  | inactive | 
5 | c1ccc2c(Nc3ccncc3)nc(-c3ccoc3)nc2c1 | 7.37 µM (active) | -7.11% (inactive) | 0.158 µM (active) | -19.5% (inactive) | 3.23% (inactive) | > 46 µM (inactive) | > 46 µM (inactive) | inactive | inactive | inactive | inactive | 14.9% (inactive) | 5.31 | 22.2 | 44.7 µM (active) |  | 
6 | COc1ccc2[nH]cc(CCNc3ncncc3-c3ccccc3CN(C)C)c2c1 | > 11.4 µM (inactive) | -7.44% (inactive) | 20 µM (active) | -7.95% (inactive) | 0.332% (inactive) | > 46 µM (inactive) | > 46 µM (inactive) | inactive | inactive | inactive | inactive | 2.99% (inactive) | -0.105 | 4.99 | inactive | inactive | 0.631 µM (active)
